Results from PubChem BioAssay.
The source made the active and inactive calls. Unless noted, how the calls were made is not given here.

Key:
[1] = tested on: Wnt5a (protein binding on small-molecule microarray); experiment: small molecules binding Wnt5a protein – biophysical, small-molecule microarray, 635/667 nm fluorescence, primary screen (AID 1142); details: 635 nm fluorescence, higher = more signal;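 further: fluorescence read at 667 nm with signal to noise per printed feature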
[2] = ATP-based viability of Huh7 replicon cells – cell-based, CellTiter-Glo luminescence, basal, 48 h, cytotoxicity control for HCV replication inhibitor project, primary screen (AID 1143); details: higher = more signal, called active from +8 up or from −8 down;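 further: Huh7 hepatoma cells carrying a hepatitis C replication reporter with no stimulus; test concentration not given here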
[3] = Pseudomonas biofilm growth suppression – PAO1 strain, BacTiter-Glo luminescence, LB-PBS, primary screen (AID 1144); details: P. aeruginosa PAO1 biofilm, 12 h, higher = more signal
[4] = basal CRE-LacZ reporter activity in PC12 – cell-based, unstimulated, primary screen (AID 1145); details: no forskolin, luminescence, 4.5 h, higher = more signal, called active from +8 up or from −8 down
[5] = forskolin-driven CRE-LacZ activity in PC12 – cell-based, CRE-LacZ reporter, forskolin-stimulated, primary screen (AID 1146); details: luminescence, 4.5 h, higher = more signal, called active from +8 up or from −8 down;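 further: PC12 cells with 6xCRE LacZ reporter stimulated by forskolin 10 µM; beta-galactosidase reporter signal reflecting CREB driven transcription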
[6] = target: Streptavidin (Streptomyces avidinii) (UniProt P22629); experiment: compounds binding control protein streptavidin – biophysical, small-molecule microarray, 635/667 nm fluorescence, artefact control for SMM compound annotation, primary screen (AID 1147); details: higher = more signal;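 further: signal reflects streptavidin binding to arrayed compounds as a control protein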
Streptavidin (Streptomyces avidinii), sequence (P22629 whole entry, looked up): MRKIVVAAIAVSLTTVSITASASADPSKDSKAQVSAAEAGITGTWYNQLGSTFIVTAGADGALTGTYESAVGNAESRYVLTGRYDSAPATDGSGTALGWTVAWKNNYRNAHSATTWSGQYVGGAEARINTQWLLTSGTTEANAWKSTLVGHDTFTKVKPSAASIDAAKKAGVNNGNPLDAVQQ

[7] = probe aInhba binding on compound microarray – biochemical, small-molecule microarray, 635/667 nm fluorescence, primary screen (AID 1148); details: higher = more signal;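 further: score merges 667nm spot fluorescence with signal-to-noise for antibody binding to printed compounds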
Torsin-1A (Homo sapiens) [8] = target: Torsin-1A (Homo sapiens) (UniProt O14656); experiment: TOR1A wild-type binding on microarray – cell lysate, small-molecule microarray, lysate, 635/667 nm, primary screen (AID 1149); details: COS7 hTOR1A-WT lysate, 635 nm fluorescence, higher = more signal
Torsin-1A (Homo sapiens), sequence (O14656 whole entry, looked up): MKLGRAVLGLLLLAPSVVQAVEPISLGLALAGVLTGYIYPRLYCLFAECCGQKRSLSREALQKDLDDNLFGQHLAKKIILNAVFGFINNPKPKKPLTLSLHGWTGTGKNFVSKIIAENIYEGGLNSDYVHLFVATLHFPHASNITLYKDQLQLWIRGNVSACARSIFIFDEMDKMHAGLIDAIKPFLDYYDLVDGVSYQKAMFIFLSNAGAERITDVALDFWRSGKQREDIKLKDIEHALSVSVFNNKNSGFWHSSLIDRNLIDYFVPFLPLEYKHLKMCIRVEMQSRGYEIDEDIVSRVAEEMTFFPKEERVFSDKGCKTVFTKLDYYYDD

Torsin-1A (Homo sapiens) [9] = target: Torsin-1A (Homo sapiens) (UniProt O14656); experiment: torsin A mutant lysate binding on microarrays – cell lysate, small-molecule microarray, COS7 lysate, 635/667 nm fluorescence, primary screen (AID 1150); details: COS7 hTOR1A mutant lysate, 635 nm fluorescence, higher = more signal;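 further: score pools 667 nm emission and signal to noise measuring lysate protein binding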
[10] = tested on: Sonic hedgehog protein (Shh); experiment: Sonic hedgehog microarray binding compounds – biochemical, small-molecule microarray, 635/667 nm fluorescence, primary screen (AID 1151); details: 635 nm fluorescence, higher = more signal;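 further: Shh protein binding to compounds spotted on small-molecule microarray slides; score combines spot fluorescence intensity with signal-to-noise across triplicate slides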

Row | Structure (SMILES) | composite z-score [1] | z-score [2] | z-score [3] | z-score [4] | z-score [5] | composite z-score [6] | composite z-score [7] | composite z-score (Torsin-1A (Homo sapiens) [8]) | composite z-score (Torsin-1A (Homo sapiens) [9]) | composite z-score [10]
1 | C=C(COC)/C(=C/C[C@H](OC(=O)c1ccncc1)c1ccc(OCCO)cc1)c1cnc2ccccc2c1 | 0.638 | -0.593 (inactive) | 0.308 (inactive) | 6.73 (inactive) | -0.073 (inactive) | 1.73 | -0.0087 | 1.27 | 0.953 | 2.11
2 | C=C(COC)/C(=C/C[C@@H](OC(C)=O)c1ccc(OCCO)cc1)c1cc(C(=O)OC)ccc1OC | 0.969 | -0.21 (inactive) | -0.201 (inactive) | 1.82 (inactive) | 1.96 (inactive) | -0.0154 | 0.0154 | 0.518 | 0.672 | 1.57
3 | O=C1NC(=O)C2C1C=CC(C(O)Cc1ccccc1)N2Nc1ccc(Cl)cc1Cl (stereo not given) | -0.209 | -0.0389 (inactive) | -0.171 (inactive) | 0.44 (inactive) | 0.115 (inactive) | 0.889 | 0.0345 | -0.0973 | 1.12 | -0.546
4 | C=C(COC)/C(=C/C[C@@H](OC(C)=O)c1ccc(CO)o1)c1cnc2ccccc2c1 | 0.387 | -0.0797 (inactive) | -1.14 (inactive) | 0.159 (inactive) | -1.6 (inactive) | 1.3 | 0.147 | 0.797 | 0.73 | 2.1
5 | O=C1O[C@H](c2ccccc2)[C@H](c2ccccc2)N2[C@H]1[C@@H](C(=O)Nc1nc3ccccc3s1)[C@]1(C(=O)Nc3ccc(C#CCCO)cc31)[C@H]2c1ccc(OCCO)cc1 | 0.767 | -0.218 (inactive) | -0.0404 (inactive) | -0.471 (inactive) | 0.806 (inactive) | 1.1 | 0.532 | 1.15 | 0.637 | 1.05
6 | COc1ccc(C(=O)Nc2cccc(CN3C(=O)[C@]4(O[C@H](CCO)[C@@H]([Si](C)(C)c5ccc(OC)cc5)[C@@H]4C)c4ccccc43)c2)cc1 | 0.24 | -8.03 (active) | -0.694 (inactive) | 10.9 (active) | -1.29 (inactive) | 0.388 | -0.121 | 0.271 | 0.424 | 1.83
7 | C[C@@H]1ON(c2cccc(C(=O)OC(C)(C)C)c2)[C@H](c2ccc(Br)cc2)[C@H]1C(=O)N1C(=O)OC[C@H]1Cc1ccccc1 | 0.458 | -0.242 (inactive) | 0.938 (inactive) | 1.49 (inactive) | -0.278 (inactive) | 0.852 | 0.134 | 0.18 | 0.389 | 0.937
8 | COCCOC(=O)N1C(=O)[C@@]2(c3cc(C#Cc4ccc(OC)cc4)ccc31)[C@H](c1ccccc1OCCO)N1[C@H](c3ccccc3)[C@H](c3ccccc3)OC(=O)[C@H]1[C@@H]2C(=O)N1CCN(c2ncccn2)CC1 | 0.418 | -0.915 (inactive) | -0.418 (inactive) | -0.199 (inactive) | 0.298 (inactive) | 0.226 | -0.0405 | 0.617 | 0.374 | 1.05
9 | CN(C)CCCCCCNC(=O)[C@@H]1C[C@@H]2C(=O)N[C@@H](CCCCN)C(=O)N2[C@@H]1c1cccc(OCCO)c1 | 1.97 | -0.598 (inactive) | -1.19 (inactive) | -0.268 (inactive) | -0.199 (inactive) | 3.03 | 1.57 | 3.29 | 3.11 | 1.92
10 | COCCOC(=O)N1C(=O)[C@@]2(c3cc(C#CC4=CCCCC4)ccc31)[C@H](C(=O)Nc1nc3ccccc3s1)[C@H]1C(=O)O[C@H](c3ccccc3)[C@H](c3ccccc3)N1[C@@H]2c1ccc(OCCO)cc1 | 0.575 | -1.49 (inactive) | -1.07 (inactive) | -0.258 (inactive) | -0.47 (inactive) | 0.986 | -0.0221 | 0.256 | 0.254 | 1.5
11 | CCN(CC)c1ccc(N2CC=CC34O[C@@H]5/C=C\CCC(C)OC(=O)C5[C@H]3C(=O)N(C(CO)C(C)C)[C@@H]4C2=O)cc1 (stereo not given in full) | -0.443 | -0.122 (inactive) | 0.805 (inactive) | 0.337 (inactive) | 0.199 (inactive) | -0.826 | -0.108 | -0.918 | -1.32 | 0.661
12 | COc1cc(OC)c(C(O)C2C=CC3C(=O)NC(=O)C3N2Nc2ccc(Cl)cc2Cl)cc1Br (stereo not given) | 0.153 | -2.57 (inactive) | -0.835 (inactive) | 0.433 (inactive) | -0.919 (inactive) | 1.64 | 0.0111 | -0.241 | 0.414 | -0.366
13 | COc1ccc(C(O)C2C=CC3C(=O)N(c4ccccc4)C(=O)C3N2Nc2ccccc2F)cc1OCc1ccccc1 (stereo not given) | 0.353 | 0.0131 (inactive) | -0.547 (inactive) | -0.143 (inactive) | -0.269 (inactive) | 1.47 | 1.14 | 0.281 | 0.671 | -0.876
14 | CCOC(=O)[C@H]1CC=C2CC1C(=O)N1CCC[C@@H]1[C@@H]2O[Si](C)(C)C(C)(C)C (stereo not given in full) | -0.395 | -6.23 (inactive) | -0.451 (inactive) | -0.776 (inactive) | -0.661 (inactive) | -1.49 | -0.238 | -0.55 | -0.83 | 0.398
15 | O=C1c2ccccc2[C@](Cc2ccccc2I)(C(=O)NC2CC2)[C@H](c2ccc(CO)cc2)N1C1CCCCC1 | 0.557 | -3.43 (inactive) | 0.214 (inactive) | 0.531 (inactive) | 0.424 (inactive) | 1.05 | 0.306 | 0.414 | 0.68 | 1.06
16 | CCN(CC)c1ccc(N2CC=CC34O[C@@H]5/C=C\CCCOC(=O)C5[C@H]3C(=O)N(CCO)[C@@H]4C2=O)cc1 (stereo not given in full) | -0.6 | -0.117 (inactive) | 0.0243 (inactive) | 0.601 (inactive) | -0.462 (inactive) | -0.79 | -0.219 | -1.53 | -0.705 | 0.0512
17 | C=CC[C@]1(C(=O)N2CCCCC2)N=C(c2ccc(OCCCO)cc2)O[C@H]1c1ccccc1 | 0.15 | -3.83 (inactive) | 0.351 (inactive) | 2.73 (inactive) | 0.0819 (inactive) | 0.224 | 0.573 | 0.29 | 1.11 | -0.328
18 | COc1ccc([Si](C)(C)[C@@H]2[C@@H](CCO)O[C@]3(C(=O)N(Cc4ccc(N5C(=O)COc6ccccc65)cc4)c4ccccc43)[C@H]2C)cc1 | 0.44 | -7.31 (inactive) | -0.374 (inactive) | 0.804 (inactive) | 2.02 (inactive) | 0.636 | 0.0261 | 0.436 | 0.586 | 1.57
19 | Cc1ccc(S[C@]2(C(=O)NCCN3CCOCC3)CC(=O)N(Cc3ccccc3Cl)[C@@H]2c2ccc(CO)cc2)cc1 | -0.0036 | -2.93 (inactive) | -1.98 (inactive) | 0.441 (inactive) | 1.1 (inactive) | -0.625 | -0.255 | -2.16 | 0.269 | -0.143
20 | [N-]=[N+]=Nc1ccccc1C[C@@]1(C(=O)NCCN2CCOCC2)N=C(c2ccc(OCCCO)cc2)O[C@@H]1c1ccccc1 | 0.785 | -3.8 (inactive) | -0.49 (inactive) | -0.435 (inactive) | -1.61 (inactive) | 0.302 | 0.258 | 0.304 | 0.617 | 0.721
21 | COc1ccc([C@H]2C[C@H]3C(Br)=C[C@@H]2C(=O)[C@]32CO2)cc1 | -0.0556 | 0.0402 (inactive) | 1.11 (inactive) | 2.85 (inactive) | 0.357 (inactive) | 0.256 | -0.0822 | -0.0733 | -0.12 | 0.311
